# Source: ChEMBL document CHEMBL3433997, “St. Jude Leishmania screening dataset” (2016)
# Biological target: Solute carrier family 2, facilitated glucose transporter member 1 (Homo sapiens) (UniProt P11166)
# Assay: ST_JUDE_LEISH: Cytotoxicity at 2uM final concentration against transgenic Leishmania Mexicana promastigotes LmGLUT1 that are glucose transport deficient and complemented with the human glucose transporter GLUT1. Activity is measured by DNA content using SYBR green in vitro
# Assay type: functional
# Sequence of Solute carrier family 2, facilitated glucose transporter member 1 (Homo sapiens) (P11166 whole entry): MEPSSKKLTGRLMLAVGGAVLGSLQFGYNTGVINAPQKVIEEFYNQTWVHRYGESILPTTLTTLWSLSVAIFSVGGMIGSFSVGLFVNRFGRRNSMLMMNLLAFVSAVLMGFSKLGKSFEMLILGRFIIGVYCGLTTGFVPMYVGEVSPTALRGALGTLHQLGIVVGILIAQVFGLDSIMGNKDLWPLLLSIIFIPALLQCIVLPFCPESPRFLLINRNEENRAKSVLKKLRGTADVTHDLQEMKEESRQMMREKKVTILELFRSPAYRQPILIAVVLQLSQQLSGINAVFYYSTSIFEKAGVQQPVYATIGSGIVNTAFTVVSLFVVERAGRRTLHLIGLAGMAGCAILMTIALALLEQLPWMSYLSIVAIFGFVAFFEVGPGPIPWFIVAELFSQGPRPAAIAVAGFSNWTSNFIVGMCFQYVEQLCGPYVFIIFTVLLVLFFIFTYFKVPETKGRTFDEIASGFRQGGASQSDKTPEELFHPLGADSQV
row,Compound,inhibition
1,O=C(NCc1ccc(C(=O)NC2CCCCCC2)cc1)c1ccc(O)c(-c2ccc(Cl)c(Cl)c2)c1,1.17%
2,CC(C)(C)c1cc(C(=O)Nc2cccnc2)cc(C(=O)Nc2cccnc2)c1,2.58%
3,Cc1ccc(NC(=O)Nc2ccc(S(=O)(=O)c3ccc(NC(=O)Nc4ccc(C)c(Cl)c4)cc3)cc2)cc1Cl,0.06%
4,Cn1cnc(CCNC(=O)c2cccc(-c3cccc(-c4nc5cc(C(F)(F)F)ccc5[nH]4)c3)c2)c1,-1.68%
5,Cc1nc(Nc2ccc(F)cc2)nc(N2CCc3ccccc3C2C)c1CO (stereo not drawn),5.38%
6,O=C(Nc1cc(Cl)ccc1O)c1cnn2c(C(F)(F)F)cc(-c3cccs3)nc12,2.61%
7,O=C(NCCCNc1ccnc2cc(Cl)ccc12)c1ccccc1F,4.12%
8,Cc1c(F)cc(C(=O)NC2CC2)cc1-c1ccc2c(cnn2S(=O)(=O)c2ccc(F)c(F)c2)c1,5.87%
9,CCc1nc(N)nc(N)c1-c1ccc2c(c1)CCCC2,2.54%
10,CCCCSc1ccc2nc(-c3c[nH]c4ccc(C#N)cc34)cn2c1,-0.49%
11,NC(=O)C1Cc2ccccc2CN1CC(=O)Nc1ccccc1Sc1ccccc1 (stereo not drawn),2.73%
12,Cc1ccc2ccncc2c1N,7.9%
13,O=c1cc(NCCC(CNCc2ccoc2)NCc2cc(Br)cc(Br)c2)[nH]c2ccccc12 (stereo not drawn),6.77%
14,Cc1cc(N[C@@H](CC(C)C)C(=O)NCCc2ccccc2)nc(Nc2ccccc2)n1,4.26%
15,CCN(CC)CCCC(C)Nc1nc(C=Cc2ccc(Br)cc2)nc2cc(Cl)ccc12 (stereo not drawn),11%
16,O=C(/C=C/c1ccc(Cl)c(Cl)c1)NCCCCCN1CCC(NC(=O)Nc2ccc3c(c2)OCO3)CC1,0.33%
17,O=C(/C=C/c1ccc(Cl)c(Cl)c1)NCCCCCN1CCC(c2c[nH]c3ccccc23)CC1,1.33%
18,Cc1cc(-c2ccc3c(c2)CC[C@@H](N[C@@H](C)c2ccccc2)C3)cnc1N,4.92%
19,COc1ccc2cc(-c3nc(-c4c(Cl)cccc4Cl)[nH]c3-c3ccnc(NCCCN4CCN(C)CC4)c3)ccc2c1,-1.11%
20,CC1(C)NC(N)=NC(=N)N1OCCCCOc1ccccc1,-2.95%

row,Compound,inhibition
1,Cc1[nH]c(C)c(-c2ccc(Oc3ccc(Cl)cc3)cc2)c(=O)c1Br,-0.61%
2,COc1ccc2nccc(N3CCC(CCNCc4ccc5c(n4)NC(=O)CS5)CC3)c2n1,4.06%
3,Cc1c(C)c2c(c(C)c1O)CC[C@](C)(C(=O)N1CCC(CCN3CCC(c4c[nH]c5ccccc45)CC3)CC1)O2,0.17%
4,COc1ccccc1C1CCN(CCCCNC(=O)c2ccc(/C=C/c3cc(Cl)cc(Cl)c3)cc2)CC1,2.68%
5,Cc1cc(NC(=O)CCCN2CCN(c3cccc(Cl)c3Cl)CC2)ccc1N1CCN(C(C)C)CC1,9.52%
6,Cc1ccc(-c2cnc(N)c3cc(-c4ccnc(N)n4)ccc23)cc1,-0.17%
7,COc1ccc2nc(Nc3nc4cnccc4[nH]3)sc2c1,4.17%
8,CN1CCC[C@H]1COc1ccc(CN2CC[C@H](NC(=O)c3ccc(Cl)c(Cl)c3)C2)cc1Br,2.61%
9,CN1CCCc2ccc(NC(=O)C=Cc3ccc(-c4ccc(F)cc4F)o3)cc2C1,0.88%
10,N#Cc1ccc2c(c1)CCN(CCC1CCC(NC(=O)/C=C/c3cnc4ccccc4c3)CC1)CC2 (stereo not drawn),8.52%
11,CC(=O)Nc1ccc2[nH]cc(C3CCN(CC4CCC(NC(=O)/C=C/c5ccc(Cl)c(Cl)c5)CC4)CC3)c2n1 (stereo not drawn),-0.73%
12,Cc1noc(C)c1-c1ccc2c(Nc3ccccc3N3CCOCC3)c(C(=O)NCc3ccccc3)cnc2c1,8.19%
13,COc1cc(Nc2ncnc3cc(OC)c(OC)cc23)cc([N+](=O)[O-])c1,-1.65%
14,NC(=O)c1c(Cl)nc2ccccc2c1Cl,4.35%
15,COc1ccc(NC(=O)Nc2cccc(-c3ccc(-c4nc5cc(C(F)(F)F)ccc5[nH]4)cc3)c2)cc1,0.43%
16,Cc1cccc2nc(-c3cccc(-c4ccc(CN5CCC(C(N)=O)CC5)cc4)c3)[nH]c12,9.22%
17,CC(C)Sc1nc2c(c(=O)n1Cc1ccco1)C1(CCCCC1)Cc1ccccc1-2,2.09%
18,CCCCCCCNCCNc1cc(C)nc2ccccc12,2.03%
19,Cc1cccc2nc(-c3ccc(-c4cccc(CNCc5ccccc5)c4)cc3)[nH]c12,16.8%

# Biological target: Hexose transporter 1 (Plasmodium falciparum) (UniProt O97467)
# Assay: ST_JUDE_LEISH: Cytotoxicity at 2uM final concentration against transgenic Leishmania Mexicana promastigotes LmPfHT that are glucose transport deficient and complemented with the Plasmodium falciparum hexose transporter. Activity is measured by DNA content using SYBR green in vitro
# Assay type: functional
row,Compound,inhibition
1,O=C(NCc1ccc(C(=O)NC2CCCCCC2)cc1)c1ccc(O)c(-c2ccc(Cl)c(Cl)c2)c1,1.13%
2,CC(C)(C)c1cc(C(=O)Nc2cccnc2)cc(C(=O)Nc2cccnc2)c1,1.97%
3,Cc1ccc(NC(=O)Nc2ccc(S(=O)(=O)c3ccc(NC(=O)Nc4ccc(C)c(Cl)c4)cc3)cc2)cc1Cl,-0.49%
4,Cn1cnc(CCNC(=O)c2cccc(-c3cccc(-c4nc5cc(C(F)(F)F)ccc5[nH]4)c3)c2)c1,1%
5,Cc1nc(Nc2ccc(F)cc2)nc(N2CCc3ccccc3C2C)c1CO (stereo not drawn),7.38%
6,O=C(Nc1cc(Cl)ccc1O)c1cnn2c(C(F)(F)F)cc(-c3cccs3)nc12,4.71%
7,O=C(NCCCNc1ccnc2cc(Cl)ccc12)c1ccccc1F,3.35%
8,Cc1c(F)cc(C(=O)NC2CC2)cc1-c1ccc2c(cnn2S(=O)(=O)c2ccc(F)c(F)c2)c1,5.31%
9,CCc1nc(N)nc(N)c1-c1ccc2c(c1)CCCC2,3.35%
10,CCCCSc1ccc2nc(-c3c[nH]c4ccc(C#N)cc34)cn2c1,3.17%
11,NC(=O)C1Cc2ccccc2CN1CC(=O)Nc1ccccc1Sc1ccccc1 (stereo not drawn),2.07%
12,Cc1ccc2ccncc2c1N,3.24%
13,O=c1cc(NCCC(CNCc2ccoc2)NCc2cc(Br)cc(Br)c2)[nH]c2ccccc12 (stereo not drawn),6.66%
14,Cc1cc(N[C@@H](CC(C)C)C(=O)NCCc2ccccc2)nc(Nc2ccccc2)n1,5.37%
15,CCN(CC)CCCC(C)Nc1nc(C=Cc2ccc(Br)cc2)nc2cc(Cl)ccc12 (stereo not drawn),9.25%
16,O=C(/C=C/c1ccc(Cl)c(Cl)c1)NCCCCCN1CCC(NC(=O)Nc2ccc3c(c2)OCO3)CC1,2.53%
17,O=C(/C=C/c1ccc(Cl)c(Cl)c1)NCCCCCN1CCC(c2c[nH]c3ccccc23)CC1,4.32%
18,Cc1cc(-c2ccc3c(c2)CC[C@@H](N[C@@H](C)c2ccccc2)C3)cnc1N,1.71%
19,COc1ccc2cc(-c3nc(-c4c(Cl)cccc4Cl)[nH]c3-c3ccnc(NCCCN4CCN(C)CC4)c3)ccc2c1,-1.01%
20,CC1(C)NC(N)=NC(=N)N1OCCCCOc1ccccc1,0.84%

row,Compound,inhibition
1,Cc1[nH]c(C)c(-c2ccc(Oc3ccc(Cl)cc3)cc2)c(=O)c1Br,0.25%
2,COc1ccc2nccc(N3CCC(CCNCc4ccc5c(n4)NC(=O)CS5)CC3)c2n1,4.8%
3,Cc1c(C)c2c(c(C)c1O)CC[C@](C)(C(=O)N1CCC(CCN3CCC(c4c[nH]c5ccccc45)CC3)CC1)O2,-1.76%
4,COc1ccccc1C1CCN(CCCCNC(=O)c2ccc(/C=C/c3cc(Cl)cc(Cl)c3)cc2)CC1,2.81%
5,Cc1cc(NC(=O)CCCN2CCN(c3cccc(Cl)c3Cl)CC2)ccc1N1CCN(C(C)C)CC1,5.3%
6,Cc1ccc(-c2cnc(N)c3cc(-c4ccnc(N)n4)ccc23)cc1,-2.15%
7,COc1ccc2nc(Nc3nc4cnccc4[nH]3)sc2c1,4.93%
8,CN1CCC[C@H]1COc1ccc(CN2CC[C@H](NC(=O)c3ccc(Cl)c(Cl)c3)C2)cc1Br,2.26%
9,CN1CCCc2ccc(NC(=O)C=Cc3ccc(-c4ccc(F)cc4F)o3)cc2C1,0.81%
10,N#Cc1ccc2c(c1)CCN(CCC1CCC(NC(=O)/C=C/c3cnc4ccccc4c3)CC1)CC2 (stereo not drawn),4.53%
11,CC(=O)Nc1ccc2[nH]cc(C3CCN(CC4CCC(NC(=O)/C=C/c5ccc(Cl)c(Cl)c5)CC4)CC3)c2n1 (stereo not drawn),0.9%
12,Cc1noc(C)c1-c1ccc2c(Nc3ccccc3N3CCOCC3)c(C(=O)NCc3ccccc3)cnc2c1,5.91%
13,COc1cc(Nc2ncnc3cc(OC)c(OC)cc23)cc([N+](=O)[O-])c1,0.11%
14,NC(=O)c1c(Cl)nc2ccccc2c1Cl,4.69%
15,COc1ccc(NC(=O)Nc2cccc(-c3ccc(-c4nc5cc(C(F)(F)F)ccc5[nH]4)cc3)c2)cc1,-0.19%
16,Cc1cccc2nc(-c3cccc(-c4ccc(CN5CCC(C(N)=O)CC5)cc4)c3)[nH]c12,9.68%
17,CC(C)Sc1nc2c(c(=O)n1Cc1ccco1)C1(CCCCC1)Cc1ccccc1-2,2.03%
18,CCCCCCCNCCNc1cc(C)nc2ccccc12,7.41%
19,Cc1cccc2nc(-c3ccc(-c4cccc(CNCc5ccccc5)c4)cc3)[nH]c12,9.57%
